Assay results: PubChem BioAssay
Active and inactive are the calls of the source. Unless noted, how the calls were made is not given here.

Columns and labels:
[1] = system: Wnt5a (protein binding on small-molecule microarray); assay: small molecules binding Wnt5a protein – biophysical, small-molecule microarray, 635/667 nm fluorescence, primary screen (AID 1142); details: 635 nm fluorescence, higher = more signal;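 further: fluorescence read at 667 nm with signal to noise per printed feature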
[2] = ATP-based viability of Huh7 replicon cells – cell-based, CellTiter-Glo luminescence, basal, 48 h, cytotoxicity control for HCV replication inhibitor project, primary screen (AID 1143); details: higher = more signal, called active from +8 up or from −8 down;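 further: Huh7 hepatoma cells carrying a hepatitis C replication reporter with no stimulus; test concentration not given here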
[3] = Pseudomonas biofilm growth suppression – PAO1 strain, BacTiter-Glo luminescence, LB-PBS, primary screen (AID 1144); details: P. aeruginosa PAO1 biofilm, 12 h, higher = more signal
[4] = basal CRE-LacZ reporter activity in PC12 – cell-based, unstimulated, primary screen (AID 1145); details: no forskolin, luminescence, 4.5 h, higher = more signal, called active from +8 up or from −8 down
[5] = forskolin-driven CRE-LacZ activity in PC12 – cell-based, CRE-LacZ reporter, forskolin-stimulated, primary screen (AID 1146); details: luminescence, 4.5 h, higher = more signal, called active from +8 up or from −8 down;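 further: PC12 cells with 6xCRE LacZ reporter stimulated by forskolin 10 µM; beta-galactosidase reporter signal reflecting CREB driven transcription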
[6] = target: Streptavidin (Streptomyces avidinii) (UniProt P22629); assay: compounds binding control protein streptavidin – biophysical, small-molecule microarray, 635/667 nm fluorescence, artefact control for SMM compound annotation, primary screen (AID 1147); details: higher = more signal;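 further: signal reflects streptavidin binding to arrayed compounds as a control protein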
[7] = probe aInhba binding on compound microarray – biochemical, small-molecule microarray, 635/667 nm fluorescence, primary screen (AID 1148); details: higher = more signal;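 further: score merges 667nm spot fluorescence with signal-to-noise for antibody binding to printed compounds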
[8] = target: Torsin-1A (Homo sapiens) (UniProt O14656); assay: TOR1A wild-type binding on microarray – cell lysate, small-molecule microarray, lysate, 635/667 nm, primary screen (AID 1149); details: COS7 hTOR1A-WT lysate, 635 nm fluorescence, higher = more signal
[9] = target: Torsin-1A (Homo sapiens) (UniProt O14656); assay: torsin A mutant lysate binding on microarrays – cell lysate, small-molecule microarray, COS7 lysate, 635/667 nm fluorescence, primary screen (AID 1150); details: COS7 hTOR1A mutant lysate, 635 nm fluorescence, higher = more signal;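 further: score pools 667 nm emission and signal to noise measuring lysate protein binding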
[10] = system: Sonic hedgehog protein (Shh); assay: Sonic hedgehog microarray binding compounds – biochemical, small-molecule microarray, 635/667 nm fluorescence, primary screen (AID 1151); details: 635 nm fluorescence, higher = more signal;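 further: Shh protein binding to compounds spotted on small-molecule microarray slides; score combines spot fluorescence intensity with signal-to-noise across triplicate slides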
[11] = optical density shifts of acrAB sulA E. coli – strain DRC41, OD650, 48 h, E. coli filamentation inducer project, primary screen (AID 1152); details: higher = more signal, called active from +8 up or from −8 down;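 further: E. coli MC1000 strain DRC41 lacking acrAB efflux pump and sulA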
[12] = probe aLefty1 binding on compound microarray – biochemical, small-molecule microarray, 635/667 nm fluorescence, primary screen (AID 1153); details: higher = more signal;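 further: score merges spot fluorescence with signal-to-noise ratio from the scanned slide images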
[13] = plasmodial surface anion channel blockers, osmotic lysis – cell-based, P. falciparum Indochina, OD700, 1 h, primary screen (AID 1154); details: P. falciparum Indochina infected RBC osmotic lysis, higher = more signal, called active from +8 up or from −8 down
[14] = plasmodial surface anion channel blockers, osmotic lysis – cell-based, P. falciparum Indochina, OD700, 2 h, primary screen (AID 1155);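 further: lysis reports solute entry through the parasite surface anion channel PSAC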; details: P. falciparum Indochina infected erythrocytes, higher = more signal, called active from +8 up or from −8 down
[15] = changes in parasitized red cell lysis, either direction – P. falciparum Indochina, OD700, 3 h, PSAC antagonist project, primary screen (AID 1156); details: P. falciparum-infected erythrocytes, osmotic lysis, higher = more signal, called active from +8 up or from −8 down
[16] = plasmodial surface anion channel blockers, osmotic lysis – cell-based, P. falciparum Indochina, OD700, 18 h, primary screen (AID 1157); details: P. falciparum Indochina infected erythrocytes, osmotic lysis OD700, 18 h; higher = more signal, called active from +8 up or from −8 down
[17] = S6 kinase pathway phospho-S6 level changes – cell-based, A549, cytoblot, luminescence, serum-stimulated, primary screen (AID 1158); details: 5 h, higher = more signal;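 further: serum-stimulated A549 lung adenocarcinoma cells; signal is phosphorylated S6 detected by cytoblot immunostaining with HRP secondary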
[18] = target: NADPH oxidase 2 (Homo sapiens) (UniProt P04839); assay: compounds shifting NOX2 Amplex Red fluorescence – cell-based, HEK293-NOX2, PMA-stimulated, NOX inhibitor project, primary screen (AID 1159); details: 45 min, higher = more signal, called active from +8 up or from −8 down; further: test concentration not given here
[19] = target: NADPH oxidase 4 (Homo sapiens) (UniProt Q9NPH5); assay: compounds shifting NOX4 Amplex Red fluorescence – cell-based, HEK293-NOX4, tetracycline-induced, NOX inhibitor project, primary screen (AID 1160); details: HEK293-NOX4, Amplex Red H2O2 fluorescence, 45 min; higher = more signal, called active from +8 up or from −8 down
[20] = target: NADPH oxidase 5 (Homo sapiens) (UniProt Q96PH1); assay: compounds shifting NOX5 Amplex Red fluorescence – cell-based, HEK293-NOX5, NOX inhibitor project, primary screen (AID 1161); details: HEK293-NOX5, ionomycin, 45 min, higher = more signal
Chain of NADPH oxidase 5 (Homo sapiens) (Q96PH1 whole entry, looked up): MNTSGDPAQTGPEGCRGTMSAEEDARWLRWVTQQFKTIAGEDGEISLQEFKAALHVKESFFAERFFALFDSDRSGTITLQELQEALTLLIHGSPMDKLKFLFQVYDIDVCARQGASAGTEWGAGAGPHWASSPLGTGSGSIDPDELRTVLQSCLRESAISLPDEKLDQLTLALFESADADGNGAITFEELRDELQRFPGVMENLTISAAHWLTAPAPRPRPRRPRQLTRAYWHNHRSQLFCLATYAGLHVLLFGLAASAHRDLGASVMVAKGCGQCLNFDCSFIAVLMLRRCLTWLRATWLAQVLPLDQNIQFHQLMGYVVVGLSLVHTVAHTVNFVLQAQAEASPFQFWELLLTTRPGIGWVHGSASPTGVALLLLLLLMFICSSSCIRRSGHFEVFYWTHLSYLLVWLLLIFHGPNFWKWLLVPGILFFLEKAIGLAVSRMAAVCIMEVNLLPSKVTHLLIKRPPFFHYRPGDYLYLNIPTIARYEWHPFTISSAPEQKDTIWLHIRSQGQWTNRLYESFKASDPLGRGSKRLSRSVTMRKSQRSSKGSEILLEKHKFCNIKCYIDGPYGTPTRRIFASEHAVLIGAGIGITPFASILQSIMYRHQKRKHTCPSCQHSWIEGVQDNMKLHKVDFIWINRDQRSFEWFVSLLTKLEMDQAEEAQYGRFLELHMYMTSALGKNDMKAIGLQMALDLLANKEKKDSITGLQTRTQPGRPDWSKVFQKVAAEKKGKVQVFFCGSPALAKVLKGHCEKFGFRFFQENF

Chain of NADPH oxidase 4 (Homo sapiens) (Q9NPH5 whole entry, looked up): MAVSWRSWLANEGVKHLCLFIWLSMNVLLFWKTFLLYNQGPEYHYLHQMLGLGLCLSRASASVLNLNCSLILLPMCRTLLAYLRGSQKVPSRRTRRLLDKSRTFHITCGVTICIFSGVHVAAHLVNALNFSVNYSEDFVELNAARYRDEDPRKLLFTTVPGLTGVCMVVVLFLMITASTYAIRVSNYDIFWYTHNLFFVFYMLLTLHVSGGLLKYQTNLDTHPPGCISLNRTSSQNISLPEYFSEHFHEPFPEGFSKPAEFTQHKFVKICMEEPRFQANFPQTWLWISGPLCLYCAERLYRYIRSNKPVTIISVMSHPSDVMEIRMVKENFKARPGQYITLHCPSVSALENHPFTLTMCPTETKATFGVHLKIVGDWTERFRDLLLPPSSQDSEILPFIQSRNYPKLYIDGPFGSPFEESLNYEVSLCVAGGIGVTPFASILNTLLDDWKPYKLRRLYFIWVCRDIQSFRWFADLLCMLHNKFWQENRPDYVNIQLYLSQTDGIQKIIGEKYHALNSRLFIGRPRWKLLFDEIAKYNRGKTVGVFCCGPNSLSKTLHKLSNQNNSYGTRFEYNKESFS
Chain of NADPH oxidase 2 (Homo sapiens) (P04839 whole entry, looked up): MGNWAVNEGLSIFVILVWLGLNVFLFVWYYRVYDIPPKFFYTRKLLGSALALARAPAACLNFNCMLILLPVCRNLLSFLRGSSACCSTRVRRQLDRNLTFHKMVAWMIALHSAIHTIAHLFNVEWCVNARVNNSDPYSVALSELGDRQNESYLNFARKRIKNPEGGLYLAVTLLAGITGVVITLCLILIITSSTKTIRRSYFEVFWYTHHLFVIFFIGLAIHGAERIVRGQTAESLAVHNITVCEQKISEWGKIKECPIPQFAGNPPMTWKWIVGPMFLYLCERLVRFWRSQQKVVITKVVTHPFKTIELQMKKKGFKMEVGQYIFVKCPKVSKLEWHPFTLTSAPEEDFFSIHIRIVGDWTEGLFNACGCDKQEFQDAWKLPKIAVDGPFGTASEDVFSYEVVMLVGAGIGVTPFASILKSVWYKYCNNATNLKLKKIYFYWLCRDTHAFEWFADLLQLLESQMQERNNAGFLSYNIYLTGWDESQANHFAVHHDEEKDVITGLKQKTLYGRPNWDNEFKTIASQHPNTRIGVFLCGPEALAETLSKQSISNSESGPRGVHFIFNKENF
Chain of Torsin-1A (Homo sapiens) (O14656 whole entry, looked up): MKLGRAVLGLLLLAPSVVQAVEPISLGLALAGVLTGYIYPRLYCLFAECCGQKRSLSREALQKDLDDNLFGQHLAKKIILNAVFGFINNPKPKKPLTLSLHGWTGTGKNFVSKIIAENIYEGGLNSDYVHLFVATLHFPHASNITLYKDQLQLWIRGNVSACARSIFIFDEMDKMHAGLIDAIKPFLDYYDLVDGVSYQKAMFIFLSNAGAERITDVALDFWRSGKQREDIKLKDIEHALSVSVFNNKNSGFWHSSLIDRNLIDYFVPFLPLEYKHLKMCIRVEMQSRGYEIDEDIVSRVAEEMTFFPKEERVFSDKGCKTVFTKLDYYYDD
Chain of Streptavidin (Streptomyces avidinii) (P22629 whole entry, looked up): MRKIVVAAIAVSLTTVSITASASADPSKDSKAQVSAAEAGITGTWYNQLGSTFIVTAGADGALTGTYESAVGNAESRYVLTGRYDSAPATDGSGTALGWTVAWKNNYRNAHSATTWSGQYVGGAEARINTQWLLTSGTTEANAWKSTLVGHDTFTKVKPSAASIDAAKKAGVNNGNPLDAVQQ

Compound	composite z-score [1]	z-score [2]	z-score [3]	z-score [4]	z-score [5]	composite z-score [6]	composite z-score [7]	composite z-score [8]	composite z-score [9]	composite z-score [10]	z-score [11]	composite z-score [12]	z-score [13]	z-score [14]	z-score [15]	z-score [16]	z-score [17]	z-score [18]	z-score [19]	z-score [20]
COC(=O)C(CC#Cc1ccc2c(c1)[C@]1(C(=O)N2)[C@H](c2ccc(O)cc2)N2[C@H](c3ccccc3)[C@H](c3ccccc3)OC(=O)[C@H]2[C@@H]1C(=O)O)C(=O)OC	-0.198	-0.627 (inactive)	-0.191 (inactive)	0.389 (inactive)	0.416 (inactive)	-0.0974	-0.212	-0.295	0.168	0.262	-1.42 (inactive)	0.0315	0.489 (inactive)	-0.18 (inactive)	-0.258 (inactive)	-0.367 (inactive)	-0.351	1.42 (inactive)	0.0467 (inactive)	1.29
COC(=O)[C@]1(Cc2ccccc2CN=[N+]=[N-])N=C(c2ccc(OCCCO)cc2)O[C@@H]1c1ccccc1CN=[N+]=[N-]	0.749	-4.12 (inactive)	-0.247 (inactive)	1.6 (inactive)	-1.01 (inactive)	-0.908	-0.0471	-0.355	-0.27	0.353	1.23 (inactive)	0.0962	30.8 (active)	24.1 (active)	1.88 (inactive)	5.85 (inactive)	0.196	-2.35 (inactive)	-0.0356 (inactive)	-1.79
CC1=C2[C@@H](CCc3ccccc3)OB(O)C[C@@H]2[C@@H]2C(=O)C=CC(=O)[C@@H]2C1	0.135	-0.894 (inactive)	0.0958 (inactive)	14.1 (active)	28.4 (active)	0.537	-0.0873	0.355	0.474	1.44	-0.23 (inactive)	0.0402	2.27 (inactive)	0.229 (inactive)	0.236 (inactive)	0.182 (inactive)	0.166	-0.128 (inactive)	-2 (inactive)	-3.15
COC(=O)[C@@]1(Cc2ccc(OC)cc2)[C@H]2c3cc(C(=O)N4CCCC4)n(CCF)c3C[C@H]2CN1C(=O)c1ccccc1	2.55	-2.46 (inactive)	-0.129 (inactive)	0.972 (inactive)	0.325 (inactive)	1.5	2.05	-0.0089	0.619	-0.801	-1.28 (inactive)	2.49	10.4 (active)	1.42 (inactive)	2.39 (inactive)	1.13 (inactive)	0.181	-0.201 (inactive)	-2.52 (inactive)	-3.65
COCCOC(=O)N1C(=O)[C@@]2(c3cc(C#CC4(O)CCCCCC4)ccc31)[C@H](C(=O)N1CCc3cc(OC)c(OC)cc3C1)[C@H]1C(=O)O[C@H](c3ccccc3)[C@H](c3ccccc3)N1[C@@H]2c1ccccc1OCCO	0.855	-2.18 (inactive)	1.66 (inactive)	0.0736 (inactive)	3.93 (inactive)	0.149	0.448	0.0869	0.326	1.29	0.803 (inactive)	0.496	1.39 (inactive)	1.15 (inactive)	0.496 (inactive)	0.655 (inactive)	-0.0095	2.73 (inactive)	-0.879 (inactive)	0.554
O=C1N(Cc2ccccc2)c2ccccc2[C@H]2OC(c3ccc(OCCCO)cc3)=N[C@@]12CCS(=O)(=O)c1ccccc1	0.889	-4.05 (inactive)	-1.19 (inactive)	2.96 (inactive)	-1 (inactive)	0.211	0.166	0.795	0.591	2.09	-0.751 (inactive)	0.396	25.3 (active)	11.8 (active)	2.9 (inactive)	1.85 (inactive)	-0.0791	-0.596 (inactive)	-0.793 (inactive)	-1.21
O=[N+]([O-])c1ccc(C[n+]2ccc(-c3ccc(CO)cc3)cc2)o1	-0.0922	-1.13 (inactive)	-0.42 (inactive)	-0.464 (inactive)	0.239 (inactive)	0.85	0.0816	-0.078	0.0063	1.44	-1.32 (inactive)	-0.0764	1.34 (inactive)	0.199 (inactive)	0.495 (inactive)	-0.139 (inactive)	-0.103	0.0654 (inactive)	-0.765 (inactive)	-3.73
C=C(/C(=C/C[C@@H](OC(=O)c1ccncc1)c1cccc(OCCO)c1)c1cc(C(=O)OC)ccc1OC)C(C)C	-0.0958	-1.82 (inactive)	-0.634 (inactive)	26.8 (active)	-1.07 (inactive)	0.179	-0.0695	0.227	0.868	1.64	0.987 (inactive)	0.649	15 (active)	3.01 (inactive)	2.43 (inactive)	1.04 (inactive)	0.421	2.05 (inactive)	1.09 (inactive)	-0.951
